Assay [1] in a line: qHTS assay to identify small molecule agonists of the hypoxia (HIF-1) signaling pathway - cell viability counter screen (AID 1224844; calls by dose curve; note: nearly all actives have a fitted effect of over 50% in size; note: potency is the fitted concentration of half-maximal effect). The essentials: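 HRE-bla ME-180; 0.5% dFBS; cpd 17 h, 37C, 5% CO2; CellTiter-Glo lum., 30 min RT, post-FRET read, same wells.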
(qHTS replaces the single test concentration by a dilution series.)

Assay [2] can be described thus: qHTS assay to identify small molecule agonists of H2AX (AID 1224845; active = well fitted activation curve with a large enough effect in the signal ratio in the repeat runs, not every such curve was filed as active; the % refers to the signal ratio). Summed up: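 Wild-type CHO-K1 cells plated overnight, then exposed 3 hr at 37C to compounds at 15 concentrations (0.76% DMSO). Lysed, then HTRF anti-pH2AX(S139)-cryptate/anti-H2AX-d2 detection after 24 hr at room temperature; emissions 665 and 620 nm.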
Assay [3] can be described thus: qHTS assay to identify small molecule agonists of the hypoxia (HIF-1) signaling pathway (AID 1224846; active = well fitted activation curve with a large enough effect in the signal ratio in the repeat runs, not every such curve was filed as active; the % refers to the signal ratio). Summed up:
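Reporter induction in HRE-bla ME-180 cells is taken as agonism: cells sit 5 hrs after plating, receive compounds or DMSO only, incubate 17 hrs at 37C under 5% CO2, and are loaded with CCF4-AM for beta-lactamase FRET measurement.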

Assay [4] in a line: qHTS assay to identify small molecule agonists of H2AX - cell viability counter screen (AID 1224847; calls by dose curve; note: nearly all actives have a fitted effect of over 30% in size; note: potency is the fitted concentration of half-maximal effect). Summed up: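 After overnight plating of 1000 CHO-K1 cells per well, a 15-concentration compound series was applied for 3 hr at 37C. Luminescence from CellTiter-Glo, read following 30 min at room temperature, reflected cell viability.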
Assay [5] in a line: qHTS RealTime-Glo MT Cell Viability Assay in HepG2 cells - 24 hour (AID 1224867). Note: nearly all actives have a fitted effect of over 50% in size. Note: potency is the fitted concentration of half-maximal effect. The essentials: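 HepG2 suspension premixed with RealTime-Glo reagents is plated at 600 cells per well and left 5 h at 37 C/5% CO2. Compounds in DMSO then go in, and bioluminescence reflecting viable cell number is recorded over 40 h.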
Assay [6] in a line: qHTS RealTime-Glo MT Cell Viability Assay in HEK293 cells - 32 hour (AID 1224868). Note: nearly all actives have a fitted effect of over 50% in size. Note: potency is the fitted concentration of half-maximal effect. Summed up: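 Reads taken at 0, 8, 16, 24, 32 and 40 h from the same wells. HEK293 cells (600/well) carried RealTime-Glo reagents from seeding, with compound added after a 5 h settle at 37 C.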
Assay [7] can be described thus: A CellTox Green Cytotoxicity Assay to monitor cytotoxicity in HEK293 cells - 0 hour (AID 1224869). Note: nearly all actives have a fitted effect of over 50% in size. The essentials: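 Tox21 screen in HEK293: membrane-impermeant cyanine dye fluoresces on binding dead-cell DNA; compound pinned 5 h post-seeding, plates held at 37 C, signal read repeatedly through 40 h.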
Assay [8] is described as follows: qHTS RealTime-Glo MT Cell Viability Assay in HepG2 cells - 40 hour (AID 1224870). Note: nearly all actives have a fitted effect of over 50% in size. Note: potency is the fitted concentration of half-maximal effect. Summed up: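 HepG2 cells mixed with RealTime-Glo MT reagents (NanoLuc plus cell-permeant prosubstrate) were seeded at 600 cells/well, incubated 5 h at 37 C/5% CO2, then pinned with compounds in DMSO; nonlytic luminescence tracked viability during 40 h treatment.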
Assay [9] in a line: qHTS assay to identify small molecule agonists of the estrogen related receptor (ERR) signaling pathway from Tox21 library (AID 1224849; calls by dose curve; note: nearly all actives have a fitted effect of over 15% in size). To be noted: ERR reporter cell line, ONE-Glo luciferase, 18 h. Summed up:
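Tox21 compounds tested for ERR agonism in an NTP reporter cell line: 18 h treatment at 37 C, then ONE-Glo luminescence.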

Where “and” joins values, the source holds several entries; their conditions need not be identical. Equal entries are not always repeated. Records with an inconclusive call do not appear. Where a structure was tested more than once in an assay, its records may differ in their call. Calls of active or inactive are those of the source. Unless noted, calls come from the whole dose curve; as a rule, active = well fitted curve in the direction sought with a large enough effect in the repeat runs; inconclusive = weak or mixed curves; inactive = no such curve, though single readings can be large; an effect the other way counts as inactive or inconclusive.
% is set by controls: 0 for no effect and ±100 for the full control effect.

Regarding `COc1ccc(CO)cc1`, the Potency entry in [1], in [2], in assay [4], in assay [5], in assay [6] and in [7] was “inactive” each time. The Potency result in assay [8] is “inactive”. The compound was called inactive in assay [3].

On to `O=C(O)CF`, for which the Potency entry in assay [1], in [2], in [4], in assay [5], in [6] and in assay [7] was “inactive” throughout. The Potency result in [8] was “inactive”. Also, the compound was classed as inactive in assay [3].

Consider `O=P(OCCCl)(OCCCl)OCCCl`, for which the Potency entry in assay [1], in assay [2], in assay [4], in [6], in assay [7] and in assay [8] was “inactive” each time. Further, the result in assay [3] was inactive. Moreover, the activity change, positive = activation in assay [9] (at 92.4 µM (top of the series)) was 1.87% (inactive) and 3.07% (inactive).

`ClCc1ccccn1`: the Potency entry in [1], in assay [2], in assay [4], in assay [5], in assay [6] and in [7] was “inactive” each time. For the same compound, the Potency result in assay [8] is “inactive”. Also, in assay [3], the result was inactive.

`OCCOCCO`: the Potency entry in assay [1], in assay [2], in [4], in assay [5], in [6] and in [7] was “inactive” in each case. Further, the Potency entry in assay [8] is “inactive”. In assay [3], the compound was called inactive.

As for `O=C(O)c1nn(Cc2ccc(Cl)cc2Cl)c2ccccc12`, the Potency result in assay [1], in assay [2], in assay [4], in assay [5], in assay [6] and in assay [7] was “inactive” throughout. The Potency entry in assay [8] is “inactive”. The result in assay [3] was inactive. For the same compound, the activity change, positive = activation in assay [9] (at 42.5 µM (top of the series)) was -5.39% (inactive); in assay [9] (at 92.4 µM (top of the series)) it was -48% (inactive).

As for `O=NN1CCOCC1`, the Potency result in [1], in assay [2], in assay [4], in [5], in assay [7] and in assay [8] was “inactive” each time. Also, in assay [3], the compound was called inactive. Further, the Potency result in assay [6] is “inactive and 2.19 µM (active)”.

For the compound `N#Cc1cccnc1`, the Potency result in assay [1], in [2], in assay [4], in assay [5], in [6] and in assay [7] was “inactive” in each case. In assay [8], the Potency entry was “inactive”. For the same compound, the result in [3] was inactive. In addition, in [9] (at 92.4 µM (top of the series)), the activity change, positive = activation is 5.82% (inactive) and 1.56% (inactive).

As to `CC1(C)Cc2cccc(O)c2O1`, the Potency result in assay [1], in assay [2], in [4], in [5], in assay [6] and in [7] was “inactive” in each case. In [8], the Potency entry was “inactive”. For the same compound, the compound was classed as inactive in assay [3].

Turning to `Clc1ccccc1-c1nnc(-c2ccccc2Cl)nn1`, the Potency result in assay [1], in assay [2], in assay [5], in assay [6], in [7] and in assay [8] was “inactive” each time. Further, in [3], the compound was classed as inactive. Moreover, the Potency in assay [4] is 100 µM (active).

With `COP(=S)(OC)Oc1ccc(S(=O)(=O)N(C)C)cc1`, the Potency result in assay [1], in [2], in assay [4], in assay [6], in [7] and in assay [8] was “inactive” each time. In addition, in [3], the outcome was inactive. Besides, the activity change, positive = activation in assay [9] (at 42.5 µM (top of the series)) was -5.44% (inactive); in assay [9] (at 92.4 µM (top of the series)) it was -12.4% (inactive).

As to `CCNc1nc(Cl)nc(NC(C)(C)C#N)n1`, the Potency entry in assay [1], in assay [2], in assay [4], in assay [5], in assay [6] and in assay [7] was “inactive” each time. Besides, the Potency entry in assay [8] is “inactive”. The outcome in assay [3] was inactive.

Turning to `COP(=S)(OC)Oc1ccc(Sc2ccc(OP(=S)(OC)OC)cc2)cc1`, the Potency result in [1], in assay [2], in assay [4], in [6], in [7] and in [8] was “inactive” throughout. Moreover, the compound was called inactive in [3]. The values for the activity change, positive = activation in assay [9] (at 42.5 µM (top of the series)) and in assay [9] (at 92.4 µM (top of the series)) were -3.82% (inactive) and -40% (inactive), respectively.

For `CCOP(=O)(O)OCC` (tested in a mixture with another compound), the Potency entry in assay [1], in assay [2] and in [7] was “inactive” throughout. Moreover, the call in assay [3] was inactive. Further, the Potency result in assay [4] was “inactive and 28.2 µM (active)”; in assay [5], “inactive and 48.6 µM (active)”; in assay [6], “inactive and 4.33 µM (active)”; in [8] it was “inactive and 43.3 µM (active)”.

On to `N#CC(c1ccccc1)c1ccccc1`, for which the Potency result in [1], in assay [2], in assay [4], in assay [5], in assay [6] and in [7] was “inactive” in each case. Also, in assay [8], the Potency result is “inactive”. In addition, the result in assay [3] was inactive. Further, the activity change, positive = activation in [9] (at 92.4 µM (top of the series)) is -14.8% (inactive) and -8.2% (inactive).

Regarding `COP(=S)(OC)SCn1nnc2ccccc2c1=O`, the Potency result in assay [1], in [2], in assay [4], in [7] and in [8] was “inactive” each time. The result in assay [3] was inactive. In assay [9] (at 92.4 µM (top of the series)), the activity change, positive = activation is -43.4% (inactive) and -47.5% (inactive).

Turning to `O=S(=O)(O)C(F)(F)C(F)(F)C(F)(F)C(F)(F)C(F)(F)C(F)(F)C(F)(F)C(F)(F)F`, in assay [1], the Potency was 33 µM (active) and 49 µM (active) and 12.3 µM (active). The Potency result in [2], in [4], in [5], in assay [6], in assay [7] and in assay [8] was “inactive” in each case. The outcome in assay [3] was inactive. In addition, the activity change, positive = activation in [9] (at 92.4 µM (top of the series)) is -7.99% (inactive) and -0.0044% (inactive) and -21.1% (inactive).

For `CN(C)P(=O)(N(C)C)N(C)C`, the Potency entry in assay [1], in assay [2], in assay [4], in [6], in [7] and in assay [8] was “inactive” in each case. In assay [3], the compound was called inactive. The activity change, positive = activation in assay [9] (at 92.4 µM (top of the series)) is 5.26% (inactive) and 10.2% (inactive).

For the compound `ClC(Cl)=C(Cl)C(Cl)=C(Cl)Cl`, the Potency result in assay [1], in [2], in assay [4], in [5], in [6] and in assay [7] was “inactive” in each case. Moreover, in [8], the Potency result is “inactive”. In addition, in assay [3], the compound was classed as inactive.

As to `O=C1CCCO1`, the Potency result in assay [1], in assay [2], in assay [4], in assay [6], in [7] and in [8] was “inactive” each time. The outcome in assay [3] was inactive. Moreover, the activity change, positive = activation in assay [9] (at 92.4 µM (top of the series)) is 3.83% (inactive) and -0.0508% (inactive).

As for `CC1CC(=O)O1` (centres undefined), the Potency result in assay [1], in assay [2], in assay [4], in [5], in assay [6] and in [7] was “inactive” each time. In assay [8], the Potency result is “inactive”. Further, the compound was called inactive in [3].

The record behind these values is PubChem BioAssay (Tox21).
